From PubChem BioAssay
Active and inactive are the calls of the source. No rule for the calls is given here.

Test: inhibition of 3D7 malaria parasite growth – strain 3D7 (AID 2306);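 also: 0% = DMSO wells and 100% = chloroquine plus artemisinin control wells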
Conditions: P. falciparum 3D7 erythrocytic growth, LDH absorbance, 72 h; at 2 µM; active compounds read high

Which growth inhibition does the source give for `COc1cc2nc(NCc3cccc(CNC(=O)c4ccc(-c5ccc(C(C)=O)cc5)cc4)c3)nc(N)c2cc1OC` here?
Its growth inhibition is 100% (active).

With `COc1ccc(CCN(C)CCCOc2ccc(NC(=O)COc3cccc4sc5ccccc5c(=O)c34)cc2)cc1OC` as the molecule, how does the growth inhibition read?
The growth inhibition was 94% (active).

For `O=S(=O)(c1ccc(OCc2ccc(Cl)cc2)cc1)c1cc2c(cc1O)CCN(C1CCC1)CC2`, which growth inhibition is on record?
The growth inhibition was 99% (active).

Which growth inhibition does the source give for `O=C(Nc1ccccc1)Nc1cccc(-c2nn3c(OCC4CCCCN4)cccc3c2-c2ccncc2)c1` (centres undefined) here?
The growth inhibition was 97% (active).

For `Cc1nnsc1C(=O)Nc1cccc(-c2cccc(-c3nc4ccc(F)cc4[nH]3)c2)c1`, which growth inhibition is on record?
The growth inhibition was 100% (active).

With `CN(CCCNCc1cccc2ccccc12)CCCNCc1cccc2ccccc12` as the molecule, how does the growth inhibition read?
Its growth inhibition is 100% (active).

For `C[C@@H](Nc1nc(NCc2ccccc2)c2sccc2n1)c1ccccc1`, which growth inhibition is on record?
Its growth inhibition is 91% (active).

Which growth inhibition does the source give for `CN(C)CCCOc1ccccc1CN1CC[C@H](NC(=O)c2ccc(Cl)c(Cl)c2)C1` here?
The growth inhibition was 94% (active).

For `COc1ccc(-c2cccc(NC(=O)c3cccc(C#N)c3)c2)cc1CN1CCNCC1`, which growth inhibition is on record?
Its growth inhibition is 101% (active).

For `Cc1nc2c(Nc3nc(-c4ccncc4)cs3)ncnc2n1-c1ccccc1Cl`, which growth inhibition is on record?
The growth inhibition was 97% (active).

With `Fc1ccc(Nc2ccnc3cc(-c4ccc(CN5CCOCC5)o4)ccc23)c(Cl)c1` as the molecule, how does the growth inhibition read?
The growth inhibition was 101% (active).

Which growth inhibition does the source give for `O=C(/C=C/c1ccc(Cl)c(Cl)c1)NCCCCCN1CCC(NC(=O)Nc2ccc([N+](=O)[O-])cc2)CC1` here?
The growth inhibition was 102% (active).

With `CO/C(=C\C=C\c1cc2cc(Cl)c(Cl)cc2[nH]1)C(=O)NC1CCN(CCCc2ccccc2)CC1` as the molecule, how does the growth inhibition read?
Its growth inhibition is 93% (active).

For `COc1ccc2cc(CNCCCCCCNCc3ccc4cc(OC)ccc4c3)ccc2c1`, which growth inhibition is on record?
The growth inhibition was 100% (active).
